# Assay results from the supplement of paper PMC8728848.
# Many of the other results were omitted from the sample, so the strongest signals are more common in it than they were.
# B1: Siglec-F (Mus musculus), Q920G3 (protein)
# chain: MRWAWLLPLLWAGCLATDGYSLSVTGSVTVQEGLCVFVACQVQYPNSKGPVFGYWFREGANIFSGSPVATNDPQRSVLKEAQGRFYLMGKENSHNCSLDIRDAQKIDTGTYFFRLDGSVKYSFQKSMLSVLVIALTEVPNIQVTSTLVSGNSTKLLCSVPWACEQGTPPIFSWMSSALTSLGHRTTLSSELNLTPRPQDNGTNLTCQVNLPGTGVTVERTQQLSVIYAPQKMTIRVSWGDDTGTKVLQSGASLQIQEGESLSLVCMADSNPPAVLSWERPTQKPFQLSTPAELQLPRAELEDQGKYICQAQNSQGAQTASVSLSIRSLLQLLGPSCSFEGQGLHCSCSSRAWPAPSLRWRLGEGVLEGNSSNGSFTVKSSSAGQWANSSLILSMEFSSNHRLSCEAWSDNRVQRATILLVSGPKVSQAGKSETSRGTVLGAIWGAGLMALLAVCLCLIFFTVKVLRKKSALKVAATKGNHLAKNPASTINSASITSSNIALGYPIQGHLNEPGSQTQKEQPPLATVPDTQKDEPELHYASLSFQGPMPPKPQNTEAMKSVYTEIKIHKC
# Tests used:
# Test in all cases: glycan array binding signal (z-score within array); higher = stronger binding
# Details in all cases: glycan notation: IUPAC condensed, linker removed
# [1] = target: GalNAc(a1-3)Fuc(a1-2)Gal(b1-4)GlcNAc(b1-3)[GalNAc(a1-3)Fuc(a1-2)Gal(b1-4)GlcNAc(b1-6)]GalNAc
# In short: (§1)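 Glycan array data came from 3228 arrays in the Consortium for Functional Glycomics database, and only arrays with an available protein sequence were kept. Glycan names were put into IUPAC-condensed notation, and columns mapping to the same glycan were averaged. The binding signal is a within-array Z-score, averaged across arrays of one protein sequence run at different concentrations or buffers and across linkers. A negative Z-score can be read as non-binding.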
# GalNAc(b1-3)GlcNAc = target: GalNAc(b1-3)GlcNAc
# In short: as §1
# GalNAc(b1-4)Gal(b1-4)Glc = target: GalNAc(b1-4)Gal(b1-4)Glc
# In short: as §1
# [2] = target: GlcNAc(a1-4)Gal(b1-4)GlcNAc(b1-3)Gal(b1-4)GlcNAc
# In short: as §1
# GlcNAc(b1-3)Fuc = target: GlcNAc(b1-3)Fuc
# In short: as §1
# [3] = target: GlcNAc(b1-3)Gal(b1-4)GlcNAc(b1-3)Gal(b1-4)GlcNAc(b1-2)Man(a1-3)[GlcNAc(b1-3)Gal(b1-4)GlcNAc(b1-3)Gal(b1-4)GlcNAc(b1-2)Man(a1-6)]Man(b1-4)GlcNAc(b1-4)GlcNAc
# In short: as §1
# [4] = target: GlcNAc(b1-3)Gal(b1-4)GlcNAc(b1-6)[Gal(b1-3)]GalNAc
# In short: as §1
# GlcNAc(b1-3)GalNAc = target: GlcNAc(b1-3)GalNAc
# In short: as §1
# Man(a1-3)[Man(a1-6)]Man = target: Man(a1-3)[Man(a1-6)]Man
# In short: as §1
# [5] = target: Neu5Ac(a2-3)Gal(b1-3)GalNAc(b1-4)[Neu5Ac(a2-3)]Gal(b1-4)Glc
# In short: as §1
# [6] = target: Neu5Ac(a2-3)Gal(b1-3)[Fuc(a1-4)]GlcNAc(b1-3)Gal(b1-4)[Fuc(a1-3)]GlcNAc
# In short: as §1
# [7] = target: Neu5Ac(a2-3)Gal(b1-3)[Neu5Ac(a2-3)Gal(b1-4)]GlcNAc
# In short: as §1
# [8] = target: Neu5Ac(a2-3)Gal(b1-3)]Neu5Ac(a2-3)Gal(b1-4)]GlcNAc
# In short: as §1
# [9] = target: Neu5Ac(a2-3)Gal(b1-4)GlcNAc(b1-2)Man(a1-3)[GlcNAc(b1-2)Man(b1-4)GlcNAc(b1-2)Man(a1-6)]Man(b1-4)GlcNAc(b1-4)GlcNAc
# In short: as §1
# [10] = target: Neu5Ac(a2-3)Gal(b1-4)GlcNAc(b1-2)Man(a1-3)[Neu5Ac(a2-3)Gal(b1-4)GlcNAc(b1-2)Man(a1-6)]Man(b1-4)GlcNAc(b1-4)GlcNAc
# In short: as §1
# [11] = target: Neu5Ac(a2-3)Gal(b1-4)GlcNAc(b1-2)Man(a1-3)[Neu5Ac(a2-3)Gal(b1-4)GlcNAc(b1-2)Man(a1-6)]Man(b1-4)GlcNAc(b1-4)[Fuc(a1-6)]GlcNAc
# In short: as §1
# [12] = target: Neu5Ac(a2-3)Gal(b1-4)GlcNAc(b1-2)[Neu5Ac(a2-3)Gal(b1-4)GlcNAc(b1-4)]Man(a1-3)[GlcNAc(b1-4)][Neu5Ac(a2-3)Gal(b1-4)GlcNAc(b1-2)[Neu5Ac(a2-3)Gal(b1-4)GlcNAc(b1-6)]Man(a1-6)]Man(b1-4)GlcNAc(b1-4)GlcNAc
# In short: as §1
# [13] = target: Neu5Ac(a2-3)Gal(b1-4)GlcNAc(b1-2)[Neu5Ac(a2-3)Gal(b1-4)GlcNAc(b1-4)]Man(a1-3)[GlcNAc(b1-4)][Neu5Ac(a2-3)Gal(b1-4)GlcNAc(b1-4)Man(a1-6)]Man(b1-4)GlcNAc(b1-4)GlcNAc
# In short: as §1
# [14] = target: Neu5Ac(a2-3)Gal(b1-4)GlcNAc(b1-2)[Neu5Ac(a2-3)Gal(b1-4)GlcNAc(b1-6)]Man(a1-6)[Neu5Ac(a2-3)Gal(b1-4)GlcNAc(b1-2)Man(a1-3)][GlcNAc(b1-4)]Man(b1-4)GlcNAc(b1-4)GlcNAc
# In short: as §1
# [15] = target: Neu5Ac(a2-3)Gal(b1-4)GlcNAc(b1-6)[Neu5Ac(a2-3)Gal(b1-3)]GalNAc
# In short: as §1
# [16] = target: Neu5Ac(a2-3)Gal(b1-4)[Fuc(a1-3)]GlcNAc(b1-3)Gal
# In short: as §1
# [17] = target: Neu5Ac(a2-3)Gal(b1-4)[Fuc(a1-3)]GlcNAc(b1-3)Gal(b1-4)[Fuc(a1-3)]GlcNAc(b1-3)Gal(b1-4)[Fuc(a1-3)]GlcNAc
# In short: as §1
# [18] = target: Neu5Ac(a2-3)Gal6S(b1-4)GlcNAc
# In short: as §1
# [19] = target: Neu5Ac(a2-3)Gal6S(b1-4)[Fuc(a1-3)]GlcNAc
# In short: as §1
# [20] = target: Neu5Ac(a2-6)Gal(b1-4)GlcNAc(b1-2)[Neu5Ac(a2-6)Gal(b1-4)GlcNAc(b1-4)]Man(a1-3)[GlcNAc(b1-4)][Neu5Ac(a2-6)Gal(b1-4)GlcNAc(b1-4)Man(a1-6)]Man(b1-4)GlcNAc(b1-4)GlcNAc
# In short: as §1
# Neu5Ac(a2-6)GalNAc = target: Neu5Ac(a2-6)GalNAc
# In short: as §1
# Neu5Gc(a2-3)Gal(b1-4)Glc = target: Neu5Gc(a2-3)Gal(b1-4)Glc
# In short: as §1
# [21] = target: Neu5Gc(a2-3)Gal(b1-4)GlcNAc
# In short: as §1
binder,measurement,setting,value
B1,glycan array binding signal (z-score),[1],-0.088
same,glycan array binding signal (z-score),GalNAc(b1-3)GlcNAc,-0.154
same,glycan array binding signal (z-score),GalNAc(b1-4)Gal(b1-4)Glc,-0.099
same,glycan array binding signal (z-score),[2],-0.146
same,glycan array binding signal (z-score),GlcNAc(b1-3)Fuc,-0.135
same,glycan array binding signal (z-score),[3],-0.064
same,glycan array binding signal (z-score),[4],-0.15
same,glycan array binding signal (z-score),GlcNAc(b1-3)GalNAc,-0.12
same,glycan array binding signal (z-score),Man(a1-3)[Man(a1-6)]Man,-0.113
same,glycan array binding signal (z-score),[5],3.76
same,glycan array binding signal (z-score),[6],-0.066
same,glycan array binding signal (z-score),[7],2.46
same,glycan array binding signal (z-score),[8],3.65
same,glycan array binding signal (z-score),[9],2.11
same,glycan array binding signal (z-score),[10],1.94
same,glycan array binding signal (z-score),[11],2.76
same,glycan array binding signal (z-score),[12],8.27
same,glycan array binding signal (z-score),[13],5.53
same,glycan array binding signal (z-score),[14],5.76
same,glycan array binding signal (z-score),[15],0.072
same,glycan array binding signal (z-score),[16],-0.088
same,glycan array binding signal (z-score),[17],-0.109
same,glycan array binding signal (z-score),[18],13.2
same,glycan array binding signal (z-score),[19],12.9
same,glycan array binding signal (z-score),[20],-0.097
same,glycan array binding signal (z-score),Neu5Ac(a2-6)GalNAc,-0.113
same,glycan array binding signal (z-score),Neu5Gc(a2-3)Gal(b1-4)Glc,-0.118
same,glycan array binding signal (z-score),[21],-0.126
